The full data set covers some 7,900 targets. This sample favours those with a hit. About 0.6% of all pairs of compound and target were hits.
Each target was assayed with c1cn2cc(-c3ccc4cn[nH]c4c3)nc(Nc3ccc(N4CCOCC4)cc3)c2n1 [entospletinib] (assay: log2 fold change, soluble protein after heating vs DMSO (PISA); higher = thermal stabilisation; K562 cells, 10 uM, 30 min; active = over 0.2 and 3.5 SD of the protein, either way, in both replicates (recomputed)).
Method in brief: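 K562 cells at 2×10^6 cells/mL were treated for 30 min with 10 μM compound, and aliquots were heated for 3 min over 48°C-58°C before pooling. Extraction used PBS with 0.5% NP-40 at 4°C, and soluble protein was the supernatant after 21,000xg for 90 min, measured by TMTpro 16plex LC-MS/MS with channel sums equalised. Thermal stability values, relative to control samples and from duplicates, are log2 fold changes.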

Chain of UniProt Q7L0Y3 (Q7L0Y3 whole entry, looked up): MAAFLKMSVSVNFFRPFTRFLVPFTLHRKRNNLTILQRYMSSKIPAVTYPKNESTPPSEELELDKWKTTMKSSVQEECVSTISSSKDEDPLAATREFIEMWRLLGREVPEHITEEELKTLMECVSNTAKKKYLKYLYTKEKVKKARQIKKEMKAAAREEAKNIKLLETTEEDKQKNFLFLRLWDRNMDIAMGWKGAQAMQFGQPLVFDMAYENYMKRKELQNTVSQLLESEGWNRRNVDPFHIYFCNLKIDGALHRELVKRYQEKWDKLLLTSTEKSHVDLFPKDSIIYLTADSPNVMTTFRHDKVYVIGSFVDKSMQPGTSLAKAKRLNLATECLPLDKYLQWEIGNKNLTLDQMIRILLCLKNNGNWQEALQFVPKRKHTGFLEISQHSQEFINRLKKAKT
Chain of UniProt A3KMH1 (A3KMH1 whole entry, looked up): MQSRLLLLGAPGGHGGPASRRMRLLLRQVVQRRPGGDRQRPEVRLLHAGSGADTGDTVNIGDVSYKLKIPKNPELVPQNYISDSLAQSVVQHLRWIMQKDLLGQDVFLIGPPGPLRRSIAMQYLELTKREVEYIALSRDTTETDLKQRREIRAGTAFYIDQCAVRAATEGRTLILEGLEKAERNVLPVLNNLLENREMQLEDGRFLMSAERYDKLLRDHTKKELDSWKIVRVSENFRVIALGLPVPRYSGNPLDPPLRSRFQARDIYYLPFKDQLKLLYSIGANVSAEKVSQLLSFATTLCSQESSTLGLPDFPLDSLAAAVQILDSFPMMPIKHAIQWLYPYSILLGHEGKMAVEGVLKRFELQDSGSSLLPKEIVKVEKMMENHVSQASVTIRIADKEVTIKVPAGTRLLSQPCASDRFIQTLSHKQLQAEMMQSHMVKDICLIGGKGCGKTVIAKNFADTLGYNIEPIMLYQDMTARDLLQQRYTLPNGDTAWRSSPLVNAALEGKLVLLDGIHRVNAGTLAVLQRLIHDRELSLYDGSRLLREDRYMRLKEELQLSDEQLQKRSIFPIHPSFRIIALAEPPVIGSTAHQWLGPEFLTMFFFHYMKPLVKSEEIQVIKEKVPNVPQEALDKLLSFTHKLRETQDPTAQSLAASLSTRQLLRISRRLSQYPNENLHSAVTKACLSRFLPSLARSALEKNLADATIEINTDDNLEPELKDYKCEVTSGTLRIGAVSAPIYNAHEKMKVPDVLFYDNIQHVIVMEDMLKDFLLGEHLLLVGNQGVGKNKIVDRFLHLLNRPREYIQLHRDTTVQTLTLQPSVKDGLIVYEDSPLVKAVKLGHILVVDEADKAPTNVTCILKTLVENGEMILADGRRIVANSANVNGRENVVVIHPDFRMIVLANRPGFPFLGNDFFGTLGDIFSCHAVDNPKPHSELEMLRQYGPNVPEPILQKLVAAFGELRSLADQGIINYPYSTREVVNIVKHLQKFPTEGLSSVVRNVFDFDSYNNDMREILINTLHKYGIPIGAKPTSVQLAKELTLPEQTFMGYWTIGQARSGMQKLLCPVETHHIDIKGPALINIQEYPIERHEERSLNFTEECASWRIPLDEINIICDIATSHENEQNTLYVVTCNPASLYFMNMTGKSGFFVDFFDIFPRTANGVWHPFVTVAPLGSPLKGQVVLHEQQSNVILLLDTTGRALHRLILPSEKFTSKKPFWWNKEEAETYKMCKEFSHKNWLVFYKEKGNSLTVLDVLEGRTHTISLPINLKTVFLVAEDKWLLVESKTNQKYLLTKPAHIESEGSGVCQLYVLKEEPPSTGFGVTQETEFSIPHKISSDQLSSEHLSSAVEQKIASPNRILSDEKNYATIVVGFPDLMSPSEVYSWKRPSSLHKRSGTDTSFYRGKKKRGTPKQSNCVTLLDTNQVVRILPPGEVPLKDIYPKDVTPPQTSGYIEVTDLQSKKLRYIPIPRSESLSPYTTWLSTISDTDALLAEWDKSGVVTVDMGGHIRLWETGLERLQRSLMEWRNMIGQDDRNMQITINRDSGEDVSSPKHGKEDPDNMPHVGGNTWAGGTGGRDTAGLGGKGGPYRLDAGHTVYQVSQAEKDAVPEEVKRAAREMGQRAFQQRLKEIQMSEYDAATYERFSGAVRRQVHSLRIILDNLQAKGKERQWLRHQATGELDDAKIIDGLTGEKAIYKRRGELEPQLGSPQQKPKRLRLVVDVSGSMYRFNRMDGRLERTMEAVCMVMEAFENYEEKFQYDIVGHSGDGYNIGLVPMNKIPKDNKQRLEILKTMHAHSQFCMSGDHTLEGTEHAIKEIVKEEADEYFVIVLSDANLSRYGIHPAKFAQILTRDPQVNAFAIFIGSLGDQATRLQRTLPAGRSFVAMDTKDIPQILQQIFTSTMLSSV
Chain of UniProt O75554 (O75554 whole entry, looked up): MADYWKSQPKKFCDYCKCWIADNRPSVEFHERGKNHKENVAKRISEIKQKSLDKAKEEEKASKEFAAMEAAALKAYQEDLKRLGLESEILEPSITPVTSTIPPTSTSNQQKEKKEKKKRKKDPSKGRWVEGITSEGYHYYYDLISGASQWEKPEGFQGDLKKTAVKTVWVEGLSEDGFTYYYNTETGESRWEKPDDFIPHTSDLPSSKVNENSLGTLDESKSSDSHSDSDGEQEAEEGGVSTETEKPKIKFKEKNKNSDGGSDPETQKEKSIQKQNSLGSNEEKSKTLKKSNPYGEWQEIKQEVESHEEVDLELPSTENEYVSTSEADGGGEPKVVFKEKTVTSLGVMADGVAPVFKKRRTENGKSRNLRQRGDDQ
Chain of UniProt Q9UK41 (Q9UK41 whole entry, looked up): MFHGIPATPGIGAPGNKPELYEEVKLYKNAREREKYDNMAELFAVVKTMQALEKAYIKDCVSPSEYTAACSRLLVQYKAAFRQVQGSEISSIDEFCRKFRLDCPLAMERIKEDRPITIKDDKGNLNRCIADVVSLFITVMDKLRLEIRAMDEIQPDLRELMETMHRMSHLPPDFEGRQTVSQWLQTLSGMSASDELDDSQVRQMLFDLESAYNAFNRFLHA
Chain of UniProt Q86TN4 (Q86TN4 whole entry, looked up): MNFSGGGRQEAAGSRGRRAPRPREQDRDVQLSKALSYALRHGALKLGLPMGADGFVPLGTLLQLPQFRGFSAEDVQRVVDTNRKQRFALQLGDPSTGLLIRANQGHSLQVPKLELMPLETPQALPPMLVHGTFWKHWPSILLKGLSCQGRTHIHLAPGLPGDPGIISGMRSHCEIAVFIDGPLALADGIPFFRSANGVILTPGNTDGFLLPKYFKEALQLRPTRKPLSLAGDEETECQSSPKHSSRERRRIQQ
Chain of UniProt Q14139 (Q14139 whole entry, looked up): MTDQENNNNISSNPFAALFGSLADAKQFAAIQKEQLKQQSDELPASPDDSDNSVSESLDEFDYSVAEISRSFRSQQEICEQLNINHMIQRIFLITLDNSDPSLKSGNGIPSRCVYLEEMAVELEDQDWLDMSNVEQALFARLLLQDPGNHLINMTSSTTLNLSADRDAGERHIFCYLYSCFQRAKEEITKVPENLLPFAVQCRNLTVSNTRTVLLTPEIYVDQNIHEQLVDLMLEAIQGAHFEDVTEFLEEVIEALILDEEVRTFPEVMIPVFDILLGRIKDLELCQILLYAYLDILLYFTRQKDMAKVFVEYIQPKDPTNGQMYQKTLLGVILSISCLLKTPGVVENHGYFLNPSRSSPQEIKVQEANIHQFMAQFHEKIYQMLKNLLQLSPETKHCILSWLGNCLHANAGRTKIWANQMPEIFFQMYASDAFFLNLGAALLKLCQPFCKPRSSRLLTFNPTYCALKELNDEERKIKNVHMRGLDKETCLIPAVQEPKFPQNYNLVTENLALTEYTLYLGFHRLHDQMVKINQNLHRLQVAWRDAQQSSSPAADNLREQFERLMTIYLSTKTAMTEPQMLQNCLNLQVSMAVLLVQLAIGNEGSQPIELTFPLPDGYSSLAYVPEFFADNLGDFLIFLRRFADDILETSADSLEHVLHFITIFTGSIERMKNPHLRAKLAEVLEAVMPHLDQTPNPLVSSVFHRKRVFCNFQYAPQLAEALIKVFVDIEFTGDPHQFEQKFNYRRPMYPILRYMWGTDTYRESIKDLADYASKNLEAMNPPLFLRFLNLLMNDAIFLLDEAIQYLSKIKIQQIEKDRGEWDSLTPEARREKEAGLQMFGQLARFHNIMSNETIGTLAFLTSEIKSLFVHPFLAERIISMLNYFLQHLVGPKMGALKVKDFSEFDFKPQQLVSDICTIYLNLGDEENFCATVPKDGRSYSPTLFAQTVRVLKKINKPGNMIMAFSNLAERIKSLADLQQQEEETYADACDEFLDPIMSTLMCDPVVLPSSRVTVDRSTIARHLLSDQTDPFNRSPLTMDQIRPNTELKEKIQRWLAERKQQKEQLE
Chain of UniProt Q8N4H5 (Q8N4H5 whole entry, looked up): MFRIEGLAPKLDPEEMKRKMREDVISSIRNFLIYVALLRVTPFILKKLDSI
Chain of UniProt Q9UGM6 (Q9UGM6 whole entry, looked up): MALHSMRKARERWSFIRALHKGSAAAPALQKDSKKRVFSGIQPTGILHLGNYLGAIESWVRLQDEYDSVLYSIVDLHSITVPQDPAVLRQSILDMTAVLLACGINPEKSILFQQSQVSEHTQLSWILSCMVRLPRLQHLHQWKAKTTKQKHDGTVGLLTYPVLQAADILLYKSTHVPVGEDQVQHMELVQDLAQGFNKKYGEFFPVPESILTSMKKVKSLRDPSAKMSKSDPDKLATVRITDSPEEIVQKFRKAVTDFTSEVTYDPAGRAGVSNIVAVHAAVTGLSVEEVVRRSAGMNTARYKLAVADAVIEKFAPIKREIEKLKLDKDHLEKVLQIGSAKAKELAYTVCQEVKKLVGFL
Chain of UniProt Q9UL33 (Q9UL33 whole entry, looked up): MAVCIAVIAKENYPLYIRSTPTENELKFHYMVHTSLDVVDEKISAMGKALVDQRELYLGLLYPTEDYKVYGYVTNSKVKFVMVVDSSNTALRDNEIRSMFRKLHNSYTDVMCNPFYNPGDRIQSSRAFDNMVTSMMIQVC
Chain of UniProt Q9BQB6 (Q9BQB6 whole entry, looked up): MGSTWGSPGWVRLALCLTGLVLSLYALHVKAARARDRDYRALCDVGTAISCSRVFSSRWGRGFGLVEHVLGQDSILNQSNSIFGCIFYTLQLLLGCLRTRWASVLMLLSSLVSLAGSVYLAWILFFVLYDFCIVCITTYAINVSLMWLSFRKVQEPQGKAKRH

log2 fold change, inactive:
UPF3B (UniProt Q9BZI7) 0.098
TTI1 (UniProt O43156) 0.1
TRPT1 isoform 4 (UniProt Q86TN4) 0.051
TRAPPC2L (UniProt Q9UL33) 0.039
WARS2 (UniProt Q9UGM6) -0.042
VPS28 (UniProt Q9UK41) -0.039
WDR18 (UniProt Q9BV38) -0.061
WBP4 (UniProt O75554) 0.036
TTC38 (UniProt Q5R3I4) -0.114
VWA8 (UniProt A3KMH1) -0.03
TMEM87B (UniProt Q96K49) 0.063
UBE4A isoform 2 (UniProt Q14139) -0.043
TRMT10C (UniProt Q7L0Y3) -0.043
XPO5 (UniProt Q9HAV4) 0.001
TOMM5 isoform 2 (UniProt Q8N4H5) -0.033
VKORC1 (UniProt Q9BQB6) 0.006
